Reference: PubChem BioAssay
Activity calls are given as the source filed them.

How the values were obtained:
[1] = optical density shifts of acrAB sulA E. coli – strain DRC41, OD650, 48 h, E. coli filamentation inducer project, primary screen (AID 1152); settings: higher = more signal, called active from +8 up or from −8 down;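 note: E. coli MC1000 strain DRC41 lacking acrAB efflux pump and sulA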
[2] = probe aLefty1 binding on compound microarray – biochemical, small-molecule microarray, 635/667 nm fluorescence, primary screen (AID 1153); settings: higher = more signal;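 note: score merges spot fluorescence with signal-to-noise ratio from the scanned slide images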
[3] = plasmodial surface anion channel blockers, osmotic lysis – cell-based, P. falciparum Indochina, OD700, 1 h, primary screen (AID 1154); settings: P. falciparum Indochina infected RBC osmotic lysis, higher = more signal, called active from +8 up or from −8 down
[4] = plasmodial surface anion channel blockers, osmotic lysis – cell-based, P. falciparum Indochina, OD700, 2 h, primary screen (AID 1155);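 note: lysis reports solute entry through the parasite surface anion channel PSAC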; settings: P. falciparum Indochina infected erythrocytes, higher = more signal, called active from +8 up or from −8 down
[5] = changes in parasitized red cell lysis, either direction – P. falciparum Indochina, OD700, 3 h, PSAC antagonist project, primary screen (AID 1156); settings: P. falciparum-infected erythrocytes, osmotic lysis, higher = more signal, called active from +8 up or from −8 down
[6] = plasmodial surface anion channel blockers, osmotic lysis – cell-based, P. falciparum Indochina, OD700, 18 h, primary screen (AID 1157); settings: P. falciparum Indochina infected erythrocytes, osmotic lysis OD700, 18 h; higher = more signal, called active from +8 up or from −8 down
[7] = S6 kinase pathway phospho-S6 level changes – cell-based, A549, cytoblot, luminescence, serum-stimulated, primary screen (AID 1158); settings: 5 h, higher = more signal;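 note: serum-stimulated A549 lung adenocarcinoma cells; signal is phosphorylated S6 detected by cytoblot immunostaining with HRP secondary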
[8] = target: NADPH oxidase 2 (Homo sapiens) (UniProt P04839); assay: compounds shifting NOX2 Amplex Red fluorescence – cell-based, HEK293-NOX2, PMA-stimulated, NOX inhibitor project, primary screen (AID 1159); settings: 45 min, higher = more signal, called active from +8 up or from −8 down; note: test concentration not given here
NADPH oxidase 2 (Homo sapiens), sequence (P04839 whole entry, looked up): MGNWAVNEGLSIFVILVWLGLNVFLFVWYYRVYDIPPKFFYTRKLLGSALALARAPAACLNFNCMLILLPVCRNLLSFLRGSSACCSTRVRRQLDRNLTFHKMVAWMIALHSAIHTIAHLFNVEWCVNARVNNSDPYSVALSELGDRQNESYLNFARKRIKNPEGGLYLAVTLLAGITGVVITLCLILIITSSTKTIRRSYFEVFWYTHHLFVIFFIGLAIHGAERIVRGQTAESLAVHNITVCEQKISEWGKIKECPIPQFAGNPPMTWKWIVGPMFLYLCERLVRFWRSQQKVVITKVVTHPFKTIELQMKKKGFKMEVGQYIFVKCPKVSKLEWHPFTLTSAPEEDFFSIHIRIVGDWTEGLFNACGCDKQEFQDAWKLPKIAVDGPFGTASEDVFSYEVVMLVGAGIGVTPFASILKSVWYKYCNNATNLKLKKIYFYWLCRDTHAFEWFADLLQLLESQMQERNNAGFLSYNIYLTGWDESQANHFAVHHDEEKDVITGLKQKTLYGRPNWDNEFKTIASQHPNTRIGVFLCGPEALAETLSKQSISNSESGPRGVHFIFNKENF

[9] = target: NADPH oxidase 4 (Homo sapiens) (UniProt Q9NPH5); assay: compounds shifting NOX4 Amplex Red fluorescence – cell-based, HEK293-NOX4, tetracycline-induced, NOX inhibitor project, primary screen (AID 1160); settings: HEK293-NOX4, Amplex Red H2O2 fluorescence, 45 min; higher = more signal, called active from +8 up or from −8 down
NADPH oxidase 4 (Homo sapiens), sequence (Q9NPH5 whole entry, looked up): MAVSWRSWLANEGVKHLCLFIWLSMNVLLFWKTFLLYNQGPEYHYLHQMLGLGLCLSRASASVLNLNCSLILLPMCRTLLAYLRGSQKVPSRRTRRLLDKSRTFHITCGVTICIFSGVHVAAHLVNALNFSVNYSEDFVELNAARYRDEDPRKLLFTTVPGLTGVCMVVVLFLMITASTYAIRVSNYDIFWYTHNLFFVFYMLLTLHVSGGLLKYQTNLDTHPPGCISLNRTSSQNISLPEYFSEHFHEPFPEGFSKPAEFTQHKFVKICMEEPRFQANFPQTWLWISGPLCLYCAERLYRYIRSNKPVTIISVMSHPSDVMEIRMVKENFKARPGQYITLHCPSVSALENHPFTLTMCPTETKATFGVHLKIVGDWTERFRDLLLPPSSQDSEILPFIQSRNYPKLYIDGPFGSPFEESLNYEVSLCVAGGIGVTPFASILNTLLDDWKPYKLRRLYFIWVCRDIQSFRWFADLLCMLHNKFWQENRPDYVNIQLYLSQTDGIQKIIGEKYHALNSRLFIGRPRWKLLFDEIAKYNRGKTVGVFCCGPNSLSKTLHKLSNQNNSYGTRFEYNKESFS

[10] = target: NADPH oxidase 5 (Homo sapiens) (UniProt Q96PH1); assay: compounds shifting NOX5 Amplex Red fluorescence – cell-based, HEK293-NOX5, NOX inhibitor project, primary screen (AID 1161); settings: HEK293-NOX5, ionomycin, 45 min, higher = more signal
NADPH oxidase 5 (Homo sapiens), sequence (Q96PH1 whole entry, looked up): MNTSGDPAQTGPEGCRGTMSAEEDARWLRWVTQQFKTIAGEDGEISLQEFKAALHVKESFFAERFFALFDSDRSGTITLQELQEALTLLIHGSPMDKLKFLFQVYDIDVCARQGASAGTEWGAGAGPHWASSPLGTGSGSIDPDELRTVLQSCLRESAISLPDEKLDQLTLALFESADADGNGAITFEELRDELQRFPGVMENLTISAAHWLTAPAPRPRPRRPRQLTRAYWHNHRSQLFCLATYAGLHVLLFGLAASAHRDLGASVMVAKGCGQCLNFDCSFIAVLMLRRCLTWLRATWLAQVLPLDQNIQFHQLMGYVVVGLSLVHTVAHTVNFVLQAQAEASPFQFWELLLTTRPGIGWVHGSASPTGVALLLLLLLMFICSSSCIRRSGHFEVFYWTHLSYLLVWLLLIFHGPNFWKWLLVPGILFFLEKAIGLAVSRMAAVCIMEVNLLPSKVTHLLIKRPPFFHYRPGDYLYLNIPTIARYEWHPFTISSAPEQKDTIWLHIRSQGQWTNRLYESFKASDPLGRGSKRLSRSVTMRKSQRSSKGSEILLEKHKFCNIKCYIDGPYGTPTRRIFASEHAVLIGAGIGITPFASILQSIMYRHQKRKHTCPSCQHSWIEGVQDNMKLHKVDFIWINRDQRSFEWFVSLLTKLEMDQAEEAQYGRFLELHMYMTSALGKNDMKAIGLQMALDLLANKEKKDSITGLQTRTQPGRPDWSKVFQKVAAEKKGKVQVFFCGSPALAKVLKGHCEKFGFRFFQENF

[11] = compound effects on lung adenocarcinoma cell viability – A549, calcein-AM fluorescence, 48 h, basal, profiling panel (AID 1162); settings: higher = more signal; note: test concentration not given here
[12] = compound effects on differentiated 3T3-L1 adipocyte viability – cell-based, 3T3-L1 adipocytes, calcein-AM fluorescence, 48 h, basal, profiling panel (AID 1163); settings: 3T3-L1 adipocytes viability, higher = more signal; note: test concentration not given here
[13] = compound effects on hepatocellular carcinoma cell viability – HepG2, calcein-AM fluorescence, 48 h, basal, profiling panel (AID 1164); settings: higher = more signal; note: test concentration not given here
[14] = compound effects on multiple myeloma cell viability – MM1S, calcein-AM fluorescence, 48 h, basal, profiling panel (AID 1165); settings: higher = more signal;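 note: viability of MM1S multiple myeloma cells under basal unstimulated conditions; test concentration not given here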
[15] = calcein-AM signal in unstimulated myeloma cells – cell-based, calcein-AM fluorescence, 48 h, PK04 Diversity Set, profiling panel (AID 1166); settings: RPMI8226 myeloma viability, higher = more signal;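 note: cells grown under basal conditions without added stimulus; test concentration not given here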
[16] = JC-1 mitochondrial signal, unstimulated HepG2 cells – cell-based, JC-1 fluorescence, 24 h, 100 nL compound, profiling panel (AID 1167); settings: HepG2 mitochondrial potential, higher = more signal; note: test concentration not given here
[17] = JC-1 mitochondrial signal, unstimulated adipocytes – cell-based, JC-1 fluorescence, 3T3-L1 adipocytes, 24 h, 100 nL compound, profiling panel (AID 1168); settings: JC-1 mitochondrial fluorescence, higher = more signal, called active from +8 up or from −8 down; note: test concentration not given here
[18] = JC-1 mitochondrial signal, unstimulated myeloma cells – cell-based, JC-1 fluorescence, RPMI8226, 24 h, 100 nL compound, profiling panel (AID 1169); settings: JC-1 mitochondrial potential fluorescence, higher = more signal; note: test concentration not given here
[19] = JC-1 mitochondrial signal, unstimulated MM1S myeloma – cell-based, JC-1 fluorescence, 24 h, 100 nL compound, profiling panel (AID 1170); settings: MM1S mitochondrial potential, higher = more signal; note: test concentration not given here
[20] = resazurin metabolic signal in A549 cells – cell-based, resazurin fluorescence, 24 h, PK04 Diversity Set, profiling panel (AID 1171); settings: A549 viability, higher = more signal, called active from +8 up or from −8 down; note: test concentration not given here

Row | SMILES | z-score [1] | composite z-score [2] | z-score [3] | z-score [4] | z-score [5] | z-score [6] | z-score [7] | z-score [8] | z-score [9] | z-score [10] | z-score [11] | z-score [12] | z-score [13] | z-score [14] | z-score [15] | z-score [16] | z-score [17] | z-score [18] | z-score [19] | z-score [20]
1 | COC(=O)C(CC#Cc1ccc2c(c1)[C@]1(C(=O)N2)[C@H](C(=O)Nc2nc3ccccc3s2)[C@H]2C(=O)O[C@H](c3ccccc3)[C@H](c3ccccc3)N2[C@@H]1c1ccccc1OCCO)C(=O)OC | -0.839 (inactive) | 0.284 | 4.9 (inactive) | 2.16 (inactive) | -0.174 (inactive) | 1.69 (inactive) | -0.333 | 1.28 (inactive) | 0.252 (inactive) | 0.774 | -0.231 | 0.728 | 0.0091 | -0.426 | -2.6 | -2.7 | -0.502 (inactive) | -1.17 | -1.63 | -0.367 (inactive)
2 | COc1ccc([Si](C)(C)[C@H]2[C@H](CCO)O[C@@]3(C(=O)N(Cc4ccc(N(C=O)c5ccccc5)cc4)c4ccccc43)[C@@H]2C)cc1 | -0.208 (inactive) | 0.0406 | 17.5 (active) | 5.72 (inactive) | -0.149 (inactive) | 1.87 (inactive) | 0.788 | 0.118 (inactive) | 0.859 (inactive) | 2.37 | -0.585 | -1.32 | -2.76 | -1.48 | -3.78 | 0.119 | -0.393 (inactive) | -1.03 | -1.88 | -1.68 (inactive)
3 | O=C(c1ccccc1)N1Cc2ccccc2C[C@@]2(COC(c3ccc(OCCCO)cc3)=N2)C1=O | -0.298 (inactive) | 0.39 | 15.2 (active) | 1.26 (inactive) | 4.66 (inactive) | 0.498 (inactive) | -0.107 | 0.137 (inactive) | -0.302 (inactive) | -0.983 | 0.603 | 0.697 | 0.81 | -0.516 | 0.0855 | 1.47 | -0.768 (inactive) | -0.676 | 0.392 | 2.08 (inactive)
4 | COCCOC(=O)N1C(=O)[C@@]2(c3ccccc31)[C@H](c1ccccc1OCCO)N1[C@H](c3ccccc3)[C@H](c3ccccc3)OC(=O)[C@H]1[C@@H]2C(=O)N1CCN(c2ncccn2)CC1 | -0.102 (inactive) | 0.0402 | 4.19 (inactive) | 2.16 (inactive) | 0.98 (inactive) | 1.49 (inactive) | -0.248 | -0.652 (inactive) | -0.44 (inactive) | 0.183 | -0.588 | -0.678 | -0.478 | -1.7 | -0.949 | 0.323 | 0.665 (inactive) | -0.929 | -1.36 | -1.05 (inactive)
5 | CC(C)C(=C=CC[C@@H](O)c1ccc(OCCO)cc1)C[C@@H](O)c1ccccn1 | -0.197 (inactive) | -0.101 | 6.54 (inactive) | 0.977 (inactive) | 0.166 (inactive) | 0.479 (inactive) | -0.652 | 0.0116 (inactive) | 0.26 (inactive) | -0.124 | -0.343 | -1.03 | 0.411 | -0.473 | -0.3 | -0.737 | 0.00461 (inactive) | 0.0263 | -0.698 | -0.287 (inactive)
6 | CC(C)c1ccc(NN2C(C(O)c3ccc(B(O)O)cc3)C=CC3C(=O)N(c4ccccc4)C(=O)C32)cc1 (stereo not given) | -1.04 (inactive) | 0.0595 | 1.93 (inactive) | 0.698 (inactive) | 0.421 (inactive) | 1.27 (inactive) | -0.999 | -1.02 (inactive) | -2.31 (inactive) | -4.18 | -1.34 | -0.386 | -1.28 | -0.571 | -0.587 | -1.75 | -1.56 (inactive) | -0.894 | 0.00559 | -0.212 (inactive)
7 | CN1C(=O)C2C=CC(C(O)c3ccc([N+](=O)[O-])cc3)N(N3CCCCC3)C2C1=O (stereo not given) | -1.74 (inactive) | 0.385 | 2.06 (inactive) | 1.36 (inactive) | -0.0207 (inactive) | 0.9 (inactive) | -0.919 | 0.114 (inactive) | -2.07 (inactive) | -1.12 | -0.234 | -0.69 | -0.384 | -0.324 | -0.721 | -1.24 | -0.927 (inactive) | 0.0849 | 0.134 | -0.197 (inactive)
8 | CCN(CC)c1ccc(N2CC=CC34O[C@@H]5C=CCCOC(=O)C5[C@H]3C(=O)N(CCCCCCO)[C@@H]4C2=O)cc1 (stereo not given in full) | 3.12 (inactive) | -0.0361 | 1.25 (inactive) | 0.392 (inactive) | 0.474 (inactive) | -0.53 (inactive) | 0.872 | -0.089 (inactive) | 0.576 (inactive) | 0.762 | 0.75 | 1.45 | 0.239 | 1.97 | 0.401 | 0.432 | -0.641 (inactive) | -0.197 | -0.585 | 1.02 (inactive)
9 | CCOC(=O)C1=C[C@@H](C(C)(C)C)N(S(=O)(=O)c2ccc(C)cc2)[C@H]1c1ccc(F)cc1 | -1.68 (inactive) | -0.0162 | 0.957 (inactive) | 0.716 (inactive) | -0.862 (inactive) | 0.634 (inactive) | -0.827 | -0.829 (inactive) | -0.217 (inactive) | 0.821 | -1.5 | 0.131 | -1.71 | -1.55 | -3 | 4.5 | -0.43 (inactive) | -1.03 | -0.781 | 0.627 (inactive)
